This is a sample that favours compounds with a hit; in the whole collection about 7.3% have one here.
NPC1 prom act: qHTS Assay for NPC1 Promoter Activators; Potency, µM (highest dose often 9.22 µM), hits mostly activators; Huh7 NPC1 promoter luciferase reporter, 24 h; AID 485313, 2010; 320,000 compounds, 2.4% hits; also: nearly all actives have a fitted effect of over 60% in size
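Stably transfected Huh7 (NPC1 promoter→luciferase), 1500 cells/well in Opti-MEM + 10% FBS, 2 h settle, then compound 24 h at 37 °C. Luminescence after 10 min with Amplite reagent.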
Rab9 prom act: qHTS Assay for Rab9 Promoter Activators. Huh7 Rab9 promoter-luciferase reporter, luminescence, 24 h. Potency, µM (titrated, usually from 9.22 µM), hits mostly activators. 320,000 compounds, 2.8% hits; also: nearly all actives have a fitted effect of over 60% in size
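Stable Rab9-luc Huh7, 1500 cells/well, 2 h settle; cmpd in DMSO, 24 h, 37 °C/5% CO2; luciferase reagent 10 min RT; luminescence.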
ELG1 genotoxic: qHTS screen for small molecules that induce genotoxicity in human embryonic kidney (HEK293T) cells expressing luciferase-tagged ELG1; HEK293T ELG1-luciferase reporter, luminescence, 16 h; Potency, µM (series often up to 46 µM), usual class: activators; 330,000 compounds, 1.3% hits; AID 504466, 2011; also: nearly all actives have a fitted effect of over 60% in size
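Genotoxic stress is detected as increased luminescence from luciferase-tagged ELG1 in HEK293T cells, measured with ONE-Glo after a 16 hr treatment at 37 °C.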
SMN2 splice enh: qHTS Assay for Enhancers of SMN2 Splice Variant Expression | HEK293 SMN2-luciferase splicing reporter, luminescence, 30-36 h | 210,000 compounds, 2.8% hits | Potency, µM (doses to about 46.1 µM), most hits filed as activators; also: nearly all actives have a fitted effect of over 55% in size
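HEK293 cells carry an SMN2 […]–luciferase reporter in which exon 7 inclusion puts luciferase in frame. Cells were plated 10-12 h before compound addition, then incubated 30-36 h at 37C. ONE-Glo luminescence was read; sodium butyrate at 4.5 mM final served as control.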
uPA surface inh: qHTS for Inhibitors of Cell Surface uPA Generation. cell surface uPA generation assay, qHTS. Potency, µM (highest dose often 38.3 µM), most hits filed as inhibitors. 330,000 compounds, 0.31% hits; active = well fitted inhibition curve with a large enough effect; inconclusive = small, poorly fitted or top-dose-only effect; inactive = no such curve, though single readings can be large or run the other way; tested in mouse RAW 264.7 cells; also: nearly all actives have a fitted effect of over 55% in size
FLuc modulator: qHTS profiling assay for firefly luciferase inhibitor/activator using purifed enzyme and Km concentrations of substrates (counterscreen for miR-21 project); Luciferin 4-monooxygenase (Photinus pyralis), P08659; purified FLuc, Km substrates, luminescence inhibition; Potency, µM (top dose mostly 57.5 µM), hits mostly inhibitors; 360,000 compounds, 6.9% hits; AID 588342, 2011; also: nearly all actives have a fitted effect of over 55% in size
Target sequence (P08659 whole entry, looked up): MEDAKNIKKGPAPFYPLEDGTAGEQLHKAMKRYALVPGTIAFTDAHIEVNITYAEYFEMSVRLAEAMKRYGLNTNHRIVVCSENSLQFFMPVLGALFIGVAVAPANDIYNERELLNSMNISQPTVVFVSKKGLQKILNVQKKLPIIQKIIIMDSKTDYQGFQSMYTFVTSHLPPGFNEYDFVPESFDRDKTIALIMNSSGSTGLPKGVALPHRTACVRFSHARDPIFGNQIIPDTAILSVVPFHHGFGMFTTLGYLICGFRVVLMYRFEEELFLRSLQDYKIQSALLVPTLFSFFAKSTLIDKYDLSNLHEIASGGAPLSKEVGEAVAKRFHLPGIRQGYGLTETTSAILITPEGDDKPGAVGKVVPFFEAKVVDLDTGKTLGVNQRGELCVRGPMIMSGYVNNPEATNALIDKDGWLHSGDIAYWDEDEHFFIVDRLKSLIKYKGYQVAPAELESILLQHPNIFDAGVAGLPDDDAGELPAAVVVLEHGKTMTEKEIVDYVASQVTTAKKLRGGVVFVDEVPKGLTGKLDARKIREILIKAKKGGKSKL
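Purified P. pyralis luciferase, 10 nM final, with Km-level 10 uM D-luciferin and 10 uM ATP in 50 mM Tris acetate pH 7.5, 10 mM Mg acetate, 0.01% Tween-20, 0.05% BSA; 6-point qHTS titration about 60 µM downward; luminescence read.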
A number is an active result; n = inactive; u = inconclusive; x = no result shown; [ ] = another dose, or the depositor's remark. Unless noted, calls follow the shape of the dose curve; as a rule, active = well fitted curve in the direction sought with a large enough effect; inconclusive = small, poorly fitted or top-dose-only effect, or another doubt; inactive = no such curve, though single readings can be large; an effect the other way counts as inactive or inconclusive.

SMILES	NPC1 prom act	Rab9 prom act	ELG1 genotoxic	SMN2 splice enh	uPA surface inh	FLuc modulator
O=C1CCCc2c1oc1c2CCCC1	x	x	x	x	n	x
NC(=O)C1CCN(C(=O)c2ccc3nc(N4CCCCC4)sc3c2)CC1	2.8µM	3.2µM	u	x	n	u
Nc1cccc(NC(=O)c2ccco2)c1	n	n	n	x	n	n
CS(=O)(=O)c1ccc2nc(NC(=O)c3ccc(NS(=O)(=O)c4ccc(F)c(F)c4)cc3)sc2c1	n	n	n	x	n	u
COc1ccc(NC(=S)Nc2ccccn2)cc1	3.2µM	2.5µM	u	x	n	13µM
O=C(Nc1ccncc1)C1COc2ccccc2O1 (stereo not drawn)	n	n	n	x	n	n
Cc1ccc(Cl)cc1N1CCN(C(=O)c2ccc3c(c2)N(Cc2ccccc2)CCS3)CC1	x	x	x	n	x	n
NNC(=O)c1ccc(COc2ccc3ccccc3c2)cc1	u	n	n	x	n	6µM
CCOC(=O)C1CCN(Cc2cn3c(-c4ccc(OC)cc4)nnc3s2)CC1	x	x	x	x	x	n
CCOC(=O)N/N=C/c1ccc(Oc2ccccc2)cc1	u	u	n	u	n	19µM
Cc1cnc(NC(=O)c2ccco2)s1	u	u	u	u	n	21µM
COc1ccc(C(=O)NC(=S)NC(C)(C)C)cc1Br	n	u	n	n	n	10.7µM
CNc1ccccc1C(=O)OCC(=O)c1ccccc1	n	n	n	u	n	7.57µM
COc1ccc(Cl)cc1NC(=O)Cn1c(=O)n(Cc2ccco2)c(=O)c2ccc(C(=O)NC3CCCC3)cc21	x	x	x	n	x	n
COc1ccc(NC(=O)/C=C/c2ccc(Br)o2)cn1	n	n	n	x	n	u
CN(C)c1ccc(/C=C(\C#N)c2ccccn2)cc1	0.45µM	0.4µM	u	x	n	0.24µM
CCOc1ccc(NC(=O)[C@H]2O[C@@H]3OC(C)(C)O[C@@H]3[C@H]3OC(C)(C)O[C@H]32)cc1	x	x	x	n	x	n
Cc1cccc(OCC(=O)Nc2ccc3c(c2)OCO3)c1C	n	n	n	n	n	19µM
COc1ccc(/C=N/N2CCN(c3ccccc3OC)CC2)cc1OC	n	n	u	n	x	u
CC(C)n1c(SCC(=O)Nc2ccc(N3CCOCC3)cc2)nnc1-c1ccco1	n	n	n	x	n	u
Cc1ccnc(NC(=O)c2ccccc2NC(=O)C(C)(C)C)c1	n	n	n	n	n	n
O=C(Nc1ccccc1)Nc1cccc(Cl)c1Cl	n	n	n	n	n	11µM
CCC1C/C(=C\c2cccnc2)C(=O)/C(=C/c2cccnc2)C1 (stereo not drawn)	n	n	n	n	n	n
CCc1nnc(NS(=O)(=O)c2ccc(NS(=O)(=O)c3ccccc3[N+](=O)[O-])cc2)s1	n	n	n	x	n	n
Clc1ccccc1-c1nnc(-c2ccc3c(c2)OCO3)o1	1.41µM	1.26µM	n	5.01µM	n	2.69µM
SMILES	NPC1 prom act	Rab9 prom act	ELG1 genotoxic	SMN2 splice enh	uPA surface inh	FLuc modulator
O=C(NC(=S)Nc1cccc2cc(O)ccc12)c1ccco1	n	n	n	x	n	n
Cn1ccnc1Sc1ccc(/C=N/NC(=O)c2ccccc2[N+](=O)[O-])cc1[N+](=O)[O-]	n	n	n	n	n	n
O=C(CSc1nnc(-c2cccs2)o1)OC1CCCCC1	n	n	n	n	n	23.9µM
CCOc1ccc2nc(NC(=O)CSc3cn[nH]n3)sc2c1	2.8µM	4.5µM	4.6µM	x	x	2.7µM
COc1cc(Cl)ccc1OCc1cc(C(=O)N(C)CC2CCCCO2)no1 (stereo not drawn)	3.5µM	4µM	u	x	n	19µM
O=C(O)c1cc(-c2cccs2)nc2ccc(Br)cc12	n	n	n	x	x	19µM
Cc1cc(C(C)(C)C)c(OCCCN2CCOCC2)c(C(C)(C)C)c1	x	x	x	n[9.22 µM]	x	x
Cc1ccc2ncc3c(-c4ccccc4)nn(CC(=O)NC4CCCCC4)c3c2c1	x	x	x	x	x	n

Screening results (PubChem)
